In paper PMC4336329 (PLoS ONE, 2015):
Among all 310,000 compounds or so, about 14,000 (4.5%) showed an effect of 50% or more. The effect is printed as a negative number. The list comes from a sample in which strong results are over-represented; it also holds similar structures and randomly drawn compounds.

molecular target: human ether-à-go-go-related gene (hERG) potassium channel (human, UniProt Q12809); assay: primary screen, population patch clamp on CHO cells stably expressing hERG; higher = less effect of the substance
Sequence (Q12809 whole entry, looked up): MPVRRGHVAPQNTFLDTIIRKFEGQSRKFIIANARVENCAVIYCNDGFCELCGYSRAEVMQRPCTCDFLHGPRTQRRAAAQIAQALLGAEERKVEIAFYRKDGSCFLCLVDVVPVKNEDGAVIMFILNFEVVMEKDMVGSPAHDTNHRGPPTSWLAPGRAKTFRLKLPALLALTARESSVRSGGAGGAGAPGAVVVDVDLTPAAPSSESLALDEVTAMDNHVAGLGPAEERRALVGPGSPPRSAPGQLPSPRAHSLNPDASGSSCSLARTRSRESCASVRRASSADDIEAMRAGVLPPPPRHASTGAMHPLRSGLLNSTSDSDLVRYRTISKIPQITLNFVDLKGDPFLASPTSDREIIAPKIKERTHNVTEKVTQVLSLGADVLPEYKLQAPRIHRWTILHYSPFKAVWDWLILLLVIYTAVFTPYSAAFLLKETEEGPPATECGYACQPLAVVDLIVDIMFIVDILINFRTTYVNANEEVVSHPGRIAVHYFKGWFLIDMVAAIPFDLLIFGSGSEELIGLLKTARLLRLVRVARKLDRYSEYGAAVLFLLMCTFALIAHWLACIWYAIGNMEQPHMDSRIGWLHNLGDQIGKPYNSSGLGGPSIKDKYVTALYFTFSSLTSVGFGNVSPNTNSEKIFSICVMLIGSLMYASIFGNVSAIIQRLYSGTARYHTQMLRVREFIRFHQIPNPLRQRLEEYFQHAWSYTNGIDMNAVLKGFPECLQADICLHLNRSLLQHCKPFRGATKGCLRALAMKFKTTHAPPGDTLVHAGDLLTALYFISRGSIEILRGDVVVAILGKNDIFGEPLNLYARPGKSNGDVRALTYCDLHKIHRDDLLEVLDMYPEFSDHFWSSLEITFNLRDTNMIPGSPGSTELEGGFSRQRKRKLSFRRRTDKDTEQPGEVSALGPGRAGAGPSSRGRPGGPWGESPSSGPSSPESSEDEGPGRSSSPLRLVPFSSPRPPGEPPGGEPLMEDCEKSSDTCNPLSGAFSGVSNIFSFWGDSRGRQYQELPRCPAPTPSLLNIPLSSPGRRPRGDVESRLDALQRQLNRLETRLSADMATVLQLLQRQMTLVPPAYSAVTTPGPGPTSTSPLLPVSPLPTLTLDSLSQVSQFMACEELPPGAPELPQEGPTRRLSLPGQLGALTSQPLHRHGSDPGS
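Also: peak tail current of the secondary pulse compared with the same well before compound.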

Compared with `CC(NC(=O)c1nn(C)c2c1CS(=O)(=O)c1ccccc1-2)c1ccccc1` (stereo not shown), `CCN(CC)CCn1c(SCC(=O)NCc2ccccc2)nc2c(sc3ccccc32)c1=O` is lower in “hERG current change (%, negative = inhibition) at 10uM” value: -13.1% for the first, -29.3% for the second.

First: CC(OC(=O)Cc1c(F)cccc1Cl)C(=O)NC1(C#N)CCCCC1 (stereo not shown)
Second: COc1ccccc1C(=O)Nc1ccc(OCC(=O)N2CCCCC2)cc1
The “hERG current change (%, negative = inhibition) at 10uM” value of the first is lower: -22.4% for the first, -2.87% for the second.

First: C=CCNC(=S)N1CCN(CCN=CC2=C(O)CC(c3cccs3)CC2=O)CC1 (stereo not shown)
Second: C=CCNC(=S)N1CCN(CCN=CC2=C(O)CC(c3ccc(Cl)cc3)CC2=O)CC1 (stereo not shown)
The “hERG current change (%, negative = inhibition) at 10uM” value of the first is higher: -49.1% for the first, -66.4% for the second.

First: CC(=O)N1CCN(CCN=CC2=C(O)CC(c3ccc(Cl)cc3)CC2=O)CC1 (stereo not shown)
Second: CC(=O)N1CCN(C(=O)COc2ccccc2C(=O)Nc2ccccc2)CC1
The “hERG current change (%, negative = inhibition) at 10uM” value of the first is higher: -15.7% for the first, -53.2% for the second.

Going from `Fc1c(F)c(C(F)(F)F)c(F)c(F)c1N/N=C\c1cccs1` to `O=C(CSc1nc2c(sc3ccccc32)c(=O)n1CCO)NCc1ccco1`, the “hERG current change (%, negative = inhibition) at 10uM” value falls from 15.5% to -18.2%.

Compared with `Cc1cccc(NC(=O)c2ccccc2OCC(=O)N2CCOCC2)c1C`, `O=C(Nc1cccc(Cl)c1Cl)c1ccccc1OCC(=O)N1CCOCC1` is lower in “hERG current change (%, negative = inhibition) at 10uM” value: -6.62% for the first, -13.5% for the second.

First: Cc1cc(NC(=O)c2ccc(Cl)cc2)cc(C)c1OCC(=O)N1CCOCC1
Second: Cc1ccc(C(=O)Nc2cc(C)c(OCC(=O)N3CCOCC3)c(C)c2)cc1
The “hERG current change (%, negative = inhibition) at 10uM” value of the first is lower: -52.4% for the first, -11.3% for the second.

Going from `Cc1ccc(Cl)cc1NC(=O)c1ccccc1OCC(=O)N1CCOCC1` to `CCCCOc1ccc(C(=O)Nc2cc(C)c(OCC(=O)N3CCOCC3)c(C)c2)cc1`, the “hERG current change (%, negative = inhibition) at 10uM” value rises from -63.6% to -24.8%.

Going from `CC(=O)c1ccc(NC(=O)COc2ccccc2C(=O)Nc2ccccc2)cc1` to `O=C(CSc1nc2c(sc3ccccc32)c(=O)n1CCc1ccccc1)NCc1ccco1`, the “hERG current change (%, negative = inhibition) at 10uM” value falls from 9.66% to -8.32%.

Going from `COc1ccc(C(CNC(=O)c2cc(C)on2)N(C)C)cc1` (stereo not shown) to `CCN(CC)CCn1c(SCC(=O)NCc2ccco2)nc2c(sc3ccccc32)c1=O`, the “hERG current change (%, negative = inhibition) at 10uM” value falls from 22.1% to -68.2%.

Compared with `CCCCn1c(SCC(=O)NCc2ccco2)nc2c(sc3ccccc32)c1=O`, `CCOCCCn1c(SCC(=O)NCc2ccco2)nc2c(sc3ccccc32)c1=O` is lower in “hERG current change (%, negative = inhibition) at 10uM” value: -16.8% for the first, -27.6% for the second.

Going from `O=C(CSc1nc2c(sc3ccccc32)c(=O)n1CCCN1CCCC1)NCc1ccco1` to `O=C(CSc1nc2c(sc3ccccc32)c(=O)n1CCCN1CCCC1)NCC1CCCO1` (stereo not shown), the “hERG current change (%, negative = inhibition) at 10uM” value rises from -73% to -61.6%.

Going from `O=C(CSc1nc2c(sc3ccccc32)c(=O)n1CCO)NCC1CCCO1` (stereo not shown) to `O=C(CSc1nc2c(sc3ccccc32)c(=O)n1CCCN1CCOCC1)NCC1CCCO1` (stereo not shown), the “hERG current change (%, negative = inhibition) at 10uM” value falls from -3.42% to -14.3%.

First: CCN(CC)CCn1c(SCC(=O)NCCC2=CCCCC2)nc2c(sc3ccccc32)c1=O
Second: C=CCN(C(=O)CSc1nc2c(sc3ccccc32)c(=O)n1CCN(CC)CC)c1ccccc1
The “hERG current change (%, negative = inhibition) at 10uM” value of the first is higher: 35.5% for the first, -77.4% for the second.
